Test results: PubChem BioAssay AID1745845 (National Center for Advancing Translational Sciences (NCATS), 2022)
In all, about 360,000 compounds went through this assay and about 2,600 (0.72%) were called active. Where a call stands in place of a potency, no number is given. Not shown: some 5% with an inconclusive outcome. The call rests on the fitted dose curve; in most records, active means well fitted inhibition curve with a large enough effect; inconclusive means small, poorly fitted or top-dose-only effect; inactive means no such curve, though single readings can be large or run the other way. Many of the other results were omitted from the sample, so actives are more common in it than they were.
Potency means the concentration at half of the fitted maximal effect.

Test: Primary qHTS for Inhibitors of ATXN expression; further: nearly all actives have a fitted effect of over 55% in size
Details: HEK-293 ATXN2-luciferase reporter, luminescence, 24 h; series mostly up to 57 µM
Source text: University of Utah School of Medicine, Salt Lake City, Utah
Spinocerebellar ataxia type 2 (SCA2) is a multisystem neurodegenerative disease caused by a dominantly acting mutation leading to expansion of a polyQ domain in the ataxin-2 protein (ATXN2). SCA2 patients develop progressive ataxia and later lose function in other neuronal systems. Prominent parkinsonian signs develop in some patients. Like many neurodegenerative disorders, no symptomatic or disease-modifying treatments are known.
The primary objective of the proposed research is to identify compounds inhibiting ATXN2 expression and to test them for efficacy in SCA2 mouse models. We have developed a cell-based assay paired with an in vivo mouse model using identical luciferase expression constructs. This approach takes advantage of an ATXN2-luciferase transgene, with the luciferase gene flanked by the upstream and downstream portions of the ATXN2 gene. Here we describe a 5-7 dose quantitative high thoroughput screen (qHTS) for compounds lowering ATXN2 expression. We screened the NIH Molecular Libraries Small Molecule Repository (MLSMR) and NCGC's mechanistically annotated (MIPE) and drug repurposing (NPC) collections of compounds for lowering expression of an ATXN2-luciferase reporter in HEK-293 cells. The assay is a multiplexed cell viability assay to ensure target reduction in the absence of cytotoxicity. Secondary qHTS assays included a CMV-luciferase reporter expressed in HEK-293 cells as well as a biochemical assay using recombinant luciferase to detect inhibitors of the reporter enzyme. Compounds that inhibit ATXN2 expression but is not cytotoxic were selected for confirmatory and secondary screens.
PROTOCOL TABLE (as described by Inglese J, Shamu CE and Guy RK. 2007)
SEQUENCE No. (e.g., 1, 2, 3, etc.); […] (e.g., Cells, Incubation, Reagent, etc.); VALUE; DESCRIPTION.
1; Cells; 4 uL; white, solid bottom, 1536-well Greiner assay plate.
2; Incubation; 2 hr; 37 degree C in 5% humidified CO2.
3; Compounds; 23 nL; Kalypsis pintool (Wako USA) equipped with a 1536-well pin head.
4; Incubation; 24 hr; 37 degree C in 5% humidified CO2.
5; Reagent; 1 uL; Gly-Phe-7-Amino-4-trifluoromethylcoumarin.
6; Incubation; 30 min; 37 degree C in 5% humidified CO2.
7; Detection; Fluorescence; ViewLux plate reader (PerkinElmer).
8; Reagent; 3 uL; SteadyGlo luciferase solution (Promega).
9; Incubation; 5 min; room temperature.
10; Detection; Luminescence; ViewLux plate reader (PerkinElmer).
NOTES (numbers refer to Sequence numbers above)
1. S2 cells expressing ATXN2-luciferase reporter were suspended in phenol-red free DMEM and dispensed in assay plates using a Multidrop Combi dispenser (Thermo Fisher Scientific).
2. Assay plates were incubated. Evaporation was prevented by covering assay plates with metal lids containing holes to allow gas diffusion.
3. Compounds were added in a dose response manner with the final concentrations of 57, 11.4, 2.28, 0.46, 0.091, 0.018, 0.0037 uM. Vehicle-only plates, with DMSO being pin-transferred to columns 5-48, were inserted uniformly at the beginning and the end of each library to monitor and record any shifts in assay performance.
5. 125 uM Gly-Phe-7-Amino-4-trifluoromethylcoumarin (MP Biomedicals) working concentration was used at a final concentration of 25 uM.
7. To assess cell viability; the assay plates were read using the ViewLux high-throughput CCD imager (PerkinElmer), wherein single end-point fluorescence measurement was acquired (excitation 405/10; emission 540/25 nm).
8. Detection reagent SteadyGlo Luciferase (Promega) was added to the assay plate.
10. Luminescence is then measured on the ViewLux imager equipped with a clear emission filter using a 2 sec exposure. All screening operations were performed on a fully integrated robotic system (Kalypsys) containing one RX-130 and two RX-90 anthropomorphic robotic arms (Staubli).
[…]
For `COc1cccc2sc(N(CCCN(C)C)C(=O)C(c3ccccc3)c3ccccc3)nc12`, the Potency was 22.4 µM (active).
For `CCOC(=O)/C(=C\c1ccc([N+](=O)[O-])cc1)C(=O)c1cc(C(C)=O)c(Nc2ccccc2)s1`, the Potency was 8.91 µM (active).
In the case of `CC(C)(C)c1ccc(OCC(=O)N2CCC(c3nc4ccccc4s3)CC2)cc1`, the Potency is reported as “inactive”.
With `COc1ccc(-c2c(C)c3ccc(O)c(CN4CCCC4)c3oc2=O)cc1OC` the Potency was “inactive”.
With `CC1CC(C)(C)n2c(O)c(N=NC(N)=S)c3cccc1c32` (stereo not given) the Potency was 28.2 µM (active).
In the case of `COc1ccc(CS(=O)/C(Cl)=C(/Cl)C(=O)Nc2ccc(OC)nc2)cc1` (stereo not given), the Potency is reported as 2.12 µM (active).
With `CON=C(C(=O)N[C@@H]1C(=O)N2C(C(=O)OCOC(=O)C(C)(C)C)=C(C=Cc3scnc3C)CS[C@H]12)c1csc(N)n1` the Potency was “inactive”.
With `O=C(NC1=CC(=O)c2ccccc2C1=O)c1ccccc1` the Potency was 7.94 µM (active).
In the case of `CSc1nc(-c2ccccc2Cl)nc2c1Cc1c(CO)cnc(C)c1O2`, the Potency is reported as “inactive”.
In the case of `C=C1C(=CC=C2CCC[C@]3(C)[C@@H]([C@H](C)C=C[C@H](C)C(C)C)CC[C@@H]23)C[C@@H](O)C[C@@H]1O`, the Potency is reported as “inactive”.
In the case of `Cc1cc2c(cc1C)C(c1cccc(OC(C)C)c1)CC(=O)N2` (stereo not given), the Potency is reported as “inactive”.
For `CCc1ccc2c(c1)NC(=O)C2(C)Cc1ccc(OC(F)(F)F)cc1` (stereo not given), the Potency was 25.1 µM (active).
With `CCOC(=O)c1ccc(NC(=O)CC2C(=O)N(c3ccccc3)C(=O)N2Cc2cccs2)cc1` (stereo not given) the Potency was “inactive”.
In the case of `COc1ccc(-c2noc(CSc3nnc(-c4ccccc4)n3-c3ccc(F)cc3)n2)c(OC)c1`, the Potency is reported as “inactive”.
For `CCOC(=O)c1cc2c(=O)n3ccccc3nc2n(Cc2ccco2)c1=NC(=O)c1ccc(F)cc1`, the Potency was “inactive”.
With `C/C(=N\NC(=O)Cc1ccc(Cl)cc1)c1ccccn1` the Potency was 3.16 µM (active).
For `CCOC(=O)C1=C(c2ccc(OC)cc2)C(=O)c2ccccc2C1=O`, the Potency was 5.01 µM (active).
For `CCOC(=O)c1c(C)oc2nc(C)nc(Nc3ccc(CC)cc3)c12`, the Potency was “inactive”.
With `CCCOc1ccc(/C=N/NC(=O)C2CC2)c(OCCC)c1` the Potency was “inactive”.
For `Cc1cc(Br)cn2c(Cc3cccc(F)c3)c(-c3cccc(Br)c3)nc12`, the Potency was “inactive”.
With `CC(=O)Nc1ccc(S(=O)(=O)N(C)c2nc3ccccc3nc2Cl)cc1` the Potency was “inactive”.
With `Cc1nnc(N2CCC(C(=O)Nc3ccc(F)cc3)CC2)c2nn(-c3ccc(Cl)cc3)c(C)c12` the Potency was 25.1 µM (active).
In the case of `COc1cccc(NC(=O)C2CCN(c3cc(C)nc4c(-c5ccc(Cl)cc5)c(C)nn34)CC2)c1`, the Potency is reported as “inactive”.
With `Cc1cc(NC(=O)/C=C/C(=O)N(c2ccccc2C)C(C(=O)NC2CCCC2)c2ccc(F)cc2)no1` (stereo not given) the Potency was 10 µM (active).
With `Cc1ccc(-n2c(SCC(=O)Nc3cccc(F)c3)nc3c(oc4ccccc43)c2=O)cc1C` the Potency was “inactive”.
In the case of `COc1ccc(/C=C2\SC(=O)N(CCC(=O)NCCCn3ccnc3)C2=O)cc1`, the Potency is reported as “inactive”.
With `CC1(C(=O)NCc2cccc3ccccc23)CCN1Cc1ccc(-c2ccccc2)o1` (stereo not given) the Potency was “inactive”.
With `COc1ccc(C(=O)NC2=NCCS2)c(OC)c1` the Potency was “inactive”.
With `Cn1c(=O)[nH]c(=O)c2c1nc(NCCc1ccccc1)n2Cc1ccc(F)cc1` the Potency was “inactive”.
For `CC(C)(C)c1nc(-c2cccc(NS(=O)(=O)c3c(F)cccc3F)c2F)c(-c2ccnc(N)n2)s1`, the Potency was “inactive”.
With `O=C(NNc1c2ccccc2nc2ccccc12)c1cc2ccccc2cc1O` the Potency was “inactive”.
With `O=C(CC(NCc1cccnc1)C(=O)O)Nc1ccc(O)cc1` (stereo not given) the Potency was “inactive”.
In the case of `Cc1ccc(CN2CCCn3nc(C(=O)NCc4ccccc4Cl)cc3C2=O)cc1`, the Potency is reported as “inactive”.
With `Cc1ccc(S(=O)(=O)N2CCC(C(=O)Nc3cc(C)ccc3C)CC2)cc1` the Potency was “inactive”.
With `Cc1ccc(NC(=O)c2cccc(S(=O)(=O)N3CCCc4ccccc43)c2)nc1` the Potency was “inactive”.
In the case of `COc1ccc(C(=O)/C=C/Nc2ccccn2)cc1`, the Potency is reported as 8.91 µM (active).
In the case of `CC1(C)[C@H](O[C@H]2O[C@H](C(=O)O)[C@@H](O)[C@H](O)[C@H]2O[C@@H]2O[C@H](C(=O)O)[C@@H](O)[C@H](O)[C@H]2O)CC[C@@]2(C)[C@H]1CC[C@]1(C)[C@H]2C(=O)C=C2[C@H]3C[C@@](C)(C(=O)O)CC[C@]3(C)CC[C@]21C`, the Potency is reported as “inactive”.
For `CC(C)Cc1ccc(-c2cc3nc(NCc4cccc(Cl)c4)ccn3n2)cc1`, the Potency was “inactive”.
In the case of `CCOc1cc2[nH]c(=O)n(Cc3ccc(C(=O)NCCN(CC)CC)cc3)c(=O)c2cc1OCC`, the Potency is reported as “inactive”.
With `Cc1nnc(N2CCCC(C(=O)NCCN(C)C)C2)c2nn(-c3ccccc3)c(C)c12` (stereo not given) the Potency was “inactive”.
For `COCOCCn1cc(CN2CCS(=O)(=O)N(Cc3ccc(-c4cccc(N(C)C)c4)cc3)C(CC(C)C)C2=O)nn1` (stereo not given), the Potency was “inactive”.
For `Cc1ccc(-c2nc(S(=O)(=O)c3ccc(C)cc3)c(N3CCCCCC3)o2)cc1`, the Potency was “inactive”.
For `OC(c1ccc(Cl)cc1)c1ncc(-c2ccc(Cl)cc2)[nH]1` (stereo not given), the Potency was “inactive”.
With `CN1C(=O)C[C@H](C(=O)N[C@@H](Cc2cnc[nH]2)C(=O)N2CCC[C@@H]2C(N)=O)NC1=O` the Potency was “inactive”.
With `CSc1ncnc2c1ncn2CC(=O)C1CCC2C3CCC4=CC(=O)CCC4(C)C3CCC12C` (stereo not given) the Potency was 22.4 µM (active).
For `COCCCN1CCC(NC(=O)c2cc(Cl)c(N)c3c2OCC3)CC1`, the Potency was “inactive”.
In the case of `Cc1cccn2c(=O)c3cc(C(=O)NC(C)c4ccccc4)c(=N)n(CCCO)c3nc12` (stereo not given), the Potency is reported as “inactive”.
With `COc1ccc(Cc2nc3ccc(C(=O)NCc4ccccc4Cl)cc3o2)cc1` the Potency was “inactive”.
For `CC(=O)N(CN1C(=O)C2CC=CCC2C1=O)c1cccc(Cl)c1` (stereo not given), the Potency was “inactive”.
In the case of `CCOc1ccc(CNC(=O)c2cccc(Nc3nc4ccccc4n4nnnc34)c2)cc1OC`, the Potency is reported as “inactive”.
